In publication PMC4336329 (PLoS ONE, 2015):
Screen size: about 310,000 compounds; about 14,000 (4.5%) showed an effect of 50% or more. Effects have a minus sign here. Only a selection was taken, and strong results are over-represented in it overall.

The compounds below were run against human ether-à-go-go-related gene (hERG) potassium channel (human, UniProt Q12809) (assay: primary screen, population patch clamp on CHO cells stably expressing hERG; higher = less effect of the substance).
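Note: peak tail current of the secondary pulse compared with the same well before compound.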

Sequence of human ether-à-go-go-related gene (hERG) potassium channel (Q12809 whole entry, looked up): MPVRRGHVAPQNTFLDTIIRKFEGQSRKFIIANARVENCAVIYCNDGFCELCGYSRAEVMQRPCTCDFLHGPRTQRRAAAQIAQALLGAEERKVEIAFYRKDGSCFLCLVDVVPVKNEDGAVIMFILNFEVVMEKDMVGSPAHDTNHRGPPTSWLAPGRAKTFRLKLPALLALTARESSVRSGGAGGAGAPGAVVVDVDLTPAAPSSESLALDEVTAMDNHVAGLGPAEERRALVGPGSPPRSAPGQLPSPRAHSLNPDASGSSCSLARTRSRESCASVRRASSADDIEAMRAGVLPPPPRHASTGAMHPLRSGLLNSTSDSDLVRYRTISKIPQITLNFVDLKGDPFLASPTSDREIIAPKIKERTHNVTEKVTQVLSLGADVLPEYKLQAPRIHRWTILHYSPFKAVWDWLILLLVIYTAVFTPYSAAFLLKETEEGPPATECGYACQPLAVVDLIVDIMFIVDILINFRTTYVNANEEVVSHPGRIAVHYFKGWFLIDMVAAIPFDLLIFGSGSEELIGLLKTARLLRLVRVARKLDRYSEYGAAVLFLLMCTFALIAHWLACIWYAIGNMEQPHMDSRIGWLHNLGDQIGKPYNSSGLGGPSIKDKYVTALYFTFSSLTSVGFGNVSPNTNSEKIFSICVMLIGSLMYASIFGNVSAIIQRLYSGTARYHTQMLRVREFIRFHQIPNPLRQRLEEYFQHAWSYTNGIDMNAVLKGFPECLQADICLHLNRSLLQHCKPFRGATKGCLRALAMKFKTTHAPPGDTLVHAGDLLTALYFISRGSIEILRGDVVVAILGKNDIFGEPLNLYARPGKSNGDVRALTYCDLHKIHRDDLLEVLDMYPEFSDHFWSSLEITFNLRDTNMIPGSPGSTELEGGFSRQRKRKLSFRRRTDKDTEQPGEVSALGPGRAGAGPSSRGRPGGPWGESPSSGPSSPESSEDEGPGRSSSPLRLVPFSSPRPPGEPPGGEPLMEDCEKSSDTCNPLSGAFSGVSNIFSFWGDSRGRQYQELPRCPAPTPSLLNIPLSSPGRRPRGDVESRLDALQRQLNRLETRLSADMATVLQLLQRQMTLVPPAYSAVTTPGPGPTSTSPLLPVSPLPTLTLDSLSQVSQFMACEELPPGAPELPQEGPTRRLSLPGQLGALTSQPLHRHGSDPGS

Row | Compound | hERG current change (%, negative = inhibition) at 10uM [%]
1 | COc1ccc2cc3cc(C(=O)NCCN4CCN(c5ccccc5F)CC4)oc3nc2c1 | -15.8
2 | Cc1ccc(/C=C/C(=O)NC2CCS(=O)(=O)C2)cc1 (centres unmarked) | 20.6
3 | CCc1cccc(CC)c1NC(=O)COC(=O)Cc1ccsc1 | 21.2
4 | CCOc1cccc2sc(N(CCCN(C)C)C(=O)c3ccc(C(=O)c4ccccc4)cc3)nc12.Cl | -72.1
5 | CN(C)C(=O)CCC(=O)N1CCCC(C(=O)c2ccc3c4c(cccc24)CC3)C1 (centres unmarked) | -20.2
6 | O=C(CSc1nnc2ccc(-c3ccncc3)nn12)Nc1ccc(F)cc1 | -63.2
7 | Cc1ccccc1C(=O)NC1CC2CCCC(C1)N2Cc1ccccc1 (centres unmarked) | -25
8 | COCC1CCN(Cc2cn(C)nc2-c2cccc(Cl)c2)C1 (centres unmarked) | -2.21
9 | CC(=O)OCCCCCCCCCCC[N+]1(C)CCCCC1.[I-] | -7.49
10 | COc1ccc(C2NN=C(c3ccc(C)cc3)S2)cc1 (centres unmarked) | 4.2
11 | O=C(N/N=C/c1ccncc1)C1CC1(c1ccccc1)c1ccccc1 (centres unmarked) | -24.9
12 | CCCCNC(=O)c1cccc(S(=O)(=O)N2CC3(C)CC2CC(C)(C)C3)c1 (centres unmarked) | -26.7
13 | O=C1CS/C(=N\N=C\c2ccccc2Cl)N1CC1CC1 | 12.3
14 | CN1/C(=C/C2CC(=O)NC2=O)C(C)(C)c2ccccc21 (centres unmarked) | 3.26
15 | COC(=O)CSc1nnc(-c2cccnc2)n1-c1cc(OC)cc(OC)c1 | -19.3
16 | O=C(O)CCN1CCc2ccccc2C1c1ccncc1 (centres unmarked) | 13.2
17 | Cc1cc(OCc2cccc(Cl)c2)c(C)cc1CN1CCOCC1 | 0.275
18 | Cc1ccc([N+](=O)[O-])cc1S(=O)(=O)NCCc1cn2ccccc2n1 | -2.95
19 | Cc1cc(C)c2nc(-c3ccccn3)cc(C(=O)Nc3cc(C)on3)c2c1 | 10.4
20 | CCSCCc1nnc(NC(=O)Nc2cccc(C(F)(F)F)c2)s1 | 15.2
21 | CC(C)Cn1c(N)c(C(=O)COC(=O)Cc2cccc(C(F)(F)F)c2)c(=O)n(C)c1=O | -54.5
22 | CC(C)Cn1c(N)c(C(=O)COC(=O)c2ccc(O)cc2)c(=O)n(C)c1=O | -10.6

Row | Compound | hERG current change (%, negative = inhibition) at 10uM [%]
23 | Cc1sc2ncnc(NCc3ccco3)c2c1C | -16.3
24 | CCN1CCN(Cc2ccc(NC(=O)c3cc(NC(=O)c4cc(C)on4)cc(OC)c3)cc2C(F)(F)F)CC1.O=C(O)C(F)(F)F | -28.7
25 | Br.N=c1n(CC(=O)O)c2ccccc2n1Cc1ccccc1Cl | 0.122
26 | COc1cc(C)c(Br)cc1S(=O)(=O)NCc1ccccc1 | 12.9
27 | Cc1ccc(S(=O)(=O)CCC(=O)N(Cc2nnc(-c3ccc(Cl)cc3)o2)C2CC2)cc1 | -12.7
28 | O=C(/C=C/c1ccc(NC(=O)c2ccccc2-c2ccccc2C(=O)O)cc1)c1ccccc1 | 25.7
29 | CC1(C)CCCC(C)(C)N1CC(O)COCCOc1ccc(Br)cc1.Cl (centres unmarked) | -67.5
30 | CCc1ccc(N2CC(O)(c3cccs3)[N+]3=C2SCCC3)cc1.[Br-] (centres unmarked) | -70
31 | C=CCNC(=O)/C(=C\c1ccc(OC)cc1)NC(=O)c1ccc([N+](=O)[O-])cc1 | -77.1
32 | O=C(Nc1cc([N+](=O)[O-])ccc1N1CCCC1)c1ccccc1 | -33.3
33 | COc1ccc(CC2(CO)CCN(Cc3cnc(-c4ccccc4C)nc3)CC2)cc1 | -20.6
34 | O=C(NC1CCN(Cc2ccccc2)CC1)c1cccc(S(=O)(=O)Nc2ccc(Br)cc2)c1 | -59.7
35 | Cc1ccc(NC(=O)CC(C(=O)O)c2ccccc2)cc1 (centres unmarked) | 8.15
36 | O=C(CSc1nc2ccccc2c(=O)n1CC1CCCO1)Nc1ccccc1 (centres unmarked) | -14.1
37 | CC(=O)Nc1c(O)n(C)c2ccccc12 | 13.6
38 | O=C(CN1CCN(S(=O)(=O)c2ccccc2)CC1)Nc1ccc2c(c1)OCO2 | -44.1
39 | CC(=O)N(C)c1ccc(NS(=O)(=O)Cc2ccccc2)cc1 | -8.12
40 | Cc1ccc(C(=O)N/C(=C\c2cccc([N+](=O)[O-])c2)C(=O)NC(Cc2ccccc2)C(=O)O)cc1 (centres unmarked) | 15.3
41 | Cc1cc(NCc2ccccn2)n2nc(C)c(-c3ccc(Cl)cc3)c2n1 | 14.2
42 | CCN(CC(=O)Nc1ccc2c(c1)OCCO2)S(=O)(=O)c1cccs1 | -4.54
43 | Cc1nc2ccccn2c1CN(C)C(=O)C1CCC(=O)N(Cc2cccc(F)c2)C1 (centres unmarked) | -80.2
44 | COc1ccc(C(=O)NCCCN2CCOCC2)cc1 | -1.82
